Data from PubChem BioAssay (Tox21).
Inconclusive results are not listed. Where a call stands in place of a potency, no number is given. Unmarked numbers belong to inactive results. Active and inactive are the calls of the source. Calls come from the whole dose curve.

Experiment: qHTS assay to identify small molecule agonists of the progesterone receptor (PR) signaling pathway - cell viability counter screen (AID 1346799); note: nearly all actives have a fitted effect of over 45% in size
Conditions: PR-UAS-bla HEK293T viability, CellTiter-Glo luminescence, 16 h; series mostly up to 92.4 µM
Text: National Center for Advancing Translational Sciences [NCATS]
NIH Chemical Genomics Center [NCGC]
U.S. Environmental Protection Agency [EPA]
National Institutes of Environmental Health Sciences [NIEHS]
National Toxicology Program [NTP]
U.S. Food and Drug Administration [FDA]
Progesterone receptor (PR), a nuclear hormone receptor, plays an important role in development, metabolic homeostasis and reproduction. It is activated by the steroid hormone progesterone. Endocrine disrupting chemicals (EDCs) and their interactions with steroid hormone receptors like PR causes disruption of normal endocrine function. To identify the compounds that stimulate PR signaling, a PR-UAS-bla GripTite cell line i.e. PR-UAS-bla HEK293T (Invitrogen, Carlsbad, CA, USA) containing a beta-lactamase reporter gene under the control of an UAS response element was used to screen Tox21 10K compound library. The cytotoxicity of the Tox21 compound library against the PR-bla cell line was tested in parallel by measuring the cell viability using CellTiter-Glo assay in the same wells.
Tox21 Assay Protocol Summary:
PR-UAS-bla HEK293T cells were dispensed at 3,000 cells/5 uL of assay medium containing 2% charcoal stripped FBS per well into black wall/clear-bottom 1536-well plates using a Multidrop Combi (ThermoFisher Scientific, Waltham, MA) dispenser. After the assay plates were incubated at a 37C and 5% CO2 for 6 hr, 23 nL of compounds dissolved in DMSO, positive controls or DMSO only was transferred to the assay plate by a Pintool station (Kalypsys, San Diego, CA). The plates were incubated at 37C and 5% CO2 for 16 hr. Then 1 uL of LiveBLAzer B/G FRET substrate was added using a Flying Reagent Dispenser (FRD, Aurora Discovery, San Diego, CA), the plates were incubated at room temperature for 2 hours, and fluorescence intensity was measured by an Envision plate reader (PerkinElmer, Shelton, CT). For cell viability readout that measures cytotoxicity, 4 uL/well of CellTiter-Glo reagent was added into the assay plates using a FRD. After 30 min incubation at room temperature, the luminescence intensity in the plates was measured using a ViewLux (PerkinElmer) plate reader.
Potency is the fitted concentration of half-maximal effect.

Structure (SMILES) | activity change, negative = cytotoxicity | Potency
CCCCCCCCCCCCCCN(C)C | 0% [at 19 µM] | –
CC1CCc2nccnc21 (stereo not given) | – | inactive
CCCCCCCC/C=C\CCCCCCCC(=O)OCCO | – | inactive
CC1=CC[C@@]23C[C@@H]1C(C)(C)[C@@H]2CC[C@H]3C | – | inactive
CCCCC[C@H](O)/C=C/[C@H]1[C@H](O)CC(=O)[C@@H]1C/C=C\CCCC(=O)O | – | inactive
CC(=O)Oc1cccc(O)c1 | – | inactive
COc1cc(NS(=O)(=O)c2ccc(N)cc2)nc(C)n1 | – | inactive
O=C(Nc1ccc(C(=O)O)c(O)c1)c1ccccc1 | – | inactive
CNc1c2c(nn1C)CCCC2 | – | inactive
CC(=O)NNC(C)=O | – | inactive
CCCCC(CC)COS(=O)(=O)O (stereo not given) | – | inactive
Nc1nc(-c2ccc([N+](=O)[O-])cc2)cs1 | – | inactive
C[C@@H]1C[C@H]2[C@@H]3CCC4=CC(=O)C=C[C@]4(C)[C@@]3(F)[C@@H](O)C[C@]2(C)[C@@]1(O)C(=O)COP(=O)(O)O | – | inactive
NC(=O)CCCCC(N)=O | – | inactive
CCCCCC | – | inactive
CC(C)C1CCC(C(=O)N[C@H](Cc2ccccc2)C(=O)O)CC1 (stereo not given in full) | – | inactive
Cc1ccc2nc(N)[nH]c(=O)c2c1Sc1ccncc1 | – | inactive
COC(C)(C)OC | – | inactive
Cc1ccc(NC(=O)N(C)C)cc1NC(=O)N(C)C | – | inactive
CCN(Cc1cccc(S(=O)(=O)O)c1)c1ccc(C(=C2C=CC(=[N+](CC)Cc3cccc(S(=O)(=O)O)c3)C=C2)c2ccc(O)cc2S(=O)(=O)[O-])cc1 | – | inactive

Structure (SMILES) | activity change, negative = cytotoxicity | Potency
COc1cc(NC(C)CCCN)c2ncccc2c1 (stereo not given) | – | inactive
[Cl][Nd]([Cl])[Cl] | – | inactive
CC(C)c1ccc(C(=O)N=C(N)N)cc1S(C)(=O)=O | – | inactive
CCN(Cc1cccc(S(=O)(=O)O)c1)c1ccc(C(=C2C=CC(=[N+](CC)Cc3cccc(S(=O)(=O)O)c3)C=C2)c2ccccc2S(=O)(=O)[O-])cc1 | – | 13.7 µM (active)
O=C(CCS)OCC(COC(=O)CCS)(COC(=O)CCS)COC(=O)CCS | – | inactive
C=C(C)C(=O)OCCC(F)(F)C(F)(F)C(F)(F)C(F)(F)C(F)(F)C(F)(F)F | – | inactive
CC(C)(C)C(O)/C=C/c1ccc2c(c1)OCO2 (stereo not given) | – | inactive
CC(C)N(C)C | – | inactive
Oc1cccc2[nH]ccc12 | – | inactive
CC(CN(CCN(CC(C)OCCO)CC(C)OCCO)CC(C)OCCO)OCCO (stereo not given) | – | inactive
C/C(C=O)=C\c1ccccc1 | – | inactive
O=C(O)CCCc1c[nH]c2ccccc12 | – | inactive
CCOC(=O)N1CCC(Nc2ccc(Cl)cc2N)CC1 | – | inactive
CCCCCCC(CO)CCCC (stereo not given) | – | inactive
CCC(CO)(CO)[N+](=O)[O-] | – | inactive
CCCCCCC(O)CCOC(C)=O (stereo not given) | – | inactive
O=C(NC(Cc1cc(=O)[nH]c2ccccc12)C(=O)O)c1ccc(Cl)cc1 (stereo not given) | – | inactive
CSSc1ccoc1C | – | inactive
CNC1CCCN(c2c(F)cc3c(=O)c(C(=O)O)cn(C4CC4)c3c2OC)C1 (stereo not given) | – | inactive
O=C1OC(=O)c2c(Br)c(Br)c(Br)c(Br)c21 | – | inactive
